In PubChem BioAssay (Tox21):
Inconclusive results are not listed. A call without a number means that no potency is given here. Values without a mark were called inactive. The source made the active and inactive calls. Calls follow the shape of the dose curve; as a rule, active = well fitted inhibition curve with a large enough effect in the repeat runs; inconclusive = weak or mixed curves; inactive = no such curve, though single readings can be large or run the other way.

These compounds were tested against Estrogen receptor (Homo sapiens) (UniProt P03372) (assay: qHTS assay to identify small molecule antagonists of the estrogen receptor alpha (ER-alpha) signaling pathway using the BG1 cell line in the presence of 0.1 nM 17-beta-estradiol (AID 1259244; also: nearly all actives have a fitted effect of over 50% in size)). Conditions: VM7Luc4E2 (BG1) ERE-luciferase, antagonist mode, 0.1 nM E2, 22 h; series mostly up to 92.4 µM.
Chain of Estrogen receptor (Homo sapiens) (P03372 whole entry, looked up): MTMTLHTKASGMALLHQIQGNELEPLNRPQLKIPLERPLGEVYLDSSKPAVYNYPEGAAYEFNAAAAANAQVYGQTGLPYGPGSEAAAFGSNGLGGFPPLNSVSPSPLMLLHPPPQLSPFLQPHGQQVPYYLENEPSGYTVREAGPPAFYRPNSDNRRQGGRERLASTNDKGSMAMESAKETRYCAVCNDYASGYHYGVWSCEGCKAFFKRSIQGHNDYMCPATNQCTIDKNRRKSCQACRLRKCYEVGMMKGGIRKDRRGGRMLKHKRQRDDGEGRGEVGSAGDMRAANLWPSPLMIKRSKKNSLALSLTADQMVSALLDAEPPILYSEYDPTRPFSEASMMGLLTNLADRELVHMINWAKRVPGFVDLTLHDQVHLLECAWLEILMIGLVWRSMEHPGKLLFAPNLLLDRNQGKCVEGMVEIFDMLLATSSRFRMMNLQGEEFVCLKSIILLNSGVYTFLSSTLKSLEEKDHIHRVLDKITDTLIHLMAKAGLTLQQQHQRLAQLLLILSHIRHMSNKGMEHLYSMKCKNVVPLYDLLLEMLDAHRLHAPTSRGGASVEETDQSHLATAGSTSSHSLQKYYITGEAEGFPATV
Text: National Center for Advancing Translational Sciences [NCATS]
NIH Chemical Genomics Center [NCGC]
U.S. Environmental Protection Agency [EPA]
National Institutes of Environmental Health Sciences [NIEHS]
National Toxicology Program [NTP]
U.S. Food and Drug Administration [FDA]
Estrogen receptor (ER), a member of the nuclear hormone receptor plays an important role in development, metabolic homeostasis and reproduction. Two subtypes of ER, ER-alpha and ER-beta, have similar expression patterns with some uniqueness in both types. Endocrine disrupting chemicals (EDCs) and their interactions with steroid hormone receptors like ER causes disruption of normal endocrine function. Therefore, it is important to understand the effect of environmental chemicals in ER signaling pathway. For identifying ER antagonists, VM7Luc4E2 cell line was used to screen against Tox21 compound libraries.
VM7Luc4E2 cell line (provided by Denison MS, University of California) endogenously express full-length ER-alpha and is stably transfected with a plasmid containing four estrogen responsive elements (ERE) upstream of a luciferase reporter gene. The current screening for identification of ER-alpha inhibitors against Tox21 compound libraries used lower concentration (0.1 nM) of 17beta-Estradiol as a stimulator.
Tox21 Assay Protocol Summary:
VM7Luc4E2 cells were cultured in phenol red free assay medium containing 10% charcoal stripped FBS for 5 days prior to the assay. The cells were dispensed at 4,000 cells/well in 4 uL of assay medium into white wall/solid-bottom 1536-well plates (Corning Life Sciences, Corning, NY) using a Multidrop Combi (ThermoFisher Scientific, Waltham, MA) dispenser. After the assay plates were incubated at 37C and 5% CO2 for 24 hr, 23 nL of compounds dissolved in DMSO, positive controls or DMSO only was transferred to the assay plates by a Pintool station (Kalypsys, San Diego, CA). The transfer of compounds was followed by the addition of 1 uL of 0.1 nM (final concentration) agonist (17beta-Estradiol)/assay medium using a Flying Reagent Dispenser (FRD, Aurora Discovery, San Diego, CA). The plates were incubated at 37C and 5% CO2 for 22 hr. For luciferase reporter gene assay, 4 uL of ONE-Glo reagent (Promega Corporation, Madison, WI) was added to each well using the FRD and after 30 min incubation at room temperature luminescence intensity was measured using ViewLux plate reader (PerkinElmer, Shelton, CT).
Potency is read from the fitted curve at half-maximal effect.

SMILES	Potency	activity change, negative = inhibition
CCCCC(=O)O[C@]1(C(=O)CO)[C@@H](C)C[C@H]2[C@@H]3CCC4=CC(=O)C=C[C@]4(C)[C@@]3(F)[C@@H](O)C[C@@]21C	inactive	–
O=C1NCCN1	inactive	–
Cc1ccc(S)cc1	inactive	–
CC(CCc1ccc2c(c1)OCO2)NN (stereo not given)	inactive	–
O=C(N/N=C/c1ccc([N+](=O)[O-])o1)c1ccc(O)cc1	26.6 µM (active)	–
CSc1ccc(Oc2ccc(S(N)(=O)=O)cc2CN(C)C)cc1C	68.6 µM (active)	–
Nc1ccc(S(=O)(=O)O)cc1	inactive	–
N#C[C@@H]1C[C@@H]2C[C@@H]2N1C(=O)[C@@H](N)C12CC3CC(CC(O)(C3)C1)C2	inactive	–
O=S1OCCO1	inactive	–
CCC(C(=O)OCCOCCN(CC)CC)c1ccccc1 (stereo not given)	inactive	–
Cc1nccn1-c1ccc(Sc2cccc(C3(C(N)=O)CCOCC3)c2)cc1	3.06 µM (active)	–
CCCCCCCCCCCC[N+](C)(C)CCCS(=O)(=O)[O-]	inactive	–
CN(C)CCOC1=Cc2ccccc2Sc2ccc(Cl)cc21	inactive	–
COc1cc2[nH]c(=O)[nH]c(=O)c2cc1OC	inactive	–
CC(=O)[C@H]1CC[C@H]2[C@@H]3C=CC4=CC(=O)CC[C@@]4(C)[C@@H]3CC[C@]12C	inactive	–
CC1(C)O[C@@H]2C[C@H]3[C@@H]4CCC5=CC(=O)C=C[C@]5(C)[C@H]4[C@@H](O)C[C@]3(C)[C@]2(C(=O)CO)O1	inactive	–
CC(C)C(=O)O	inactive	–
COC(=O)CC(=O)C(C)(C)C	inactive	–
CCC1(C)CC(=O)NC1=O (stereo not given)	inactive	–
Cc1oncc1C(=O)Nc1ccc(C(F)(F)F)cc1	inactive	–

SMILES	Potency	activity change, negative = inhibition
CC(C)(O)c1ccccc1CC[C@@H](SCC1(CC(=O)O)CC1)c1cccc(/C=C/c2ccc3ccc(Cl)cc3n2)c1	inactive	–
Cn1c(=O)c2c(ncn2CC(=O)O)n(C)c1=O	inactive	–
CN1CCN(c2c(F)cc3c(=O)c(C(=O)O)cn4c3c2OCN4C)CC1	–	2.06% [at 19 µM]
CC(=O)Nc1ccccc1C	inactive	–
ON(Cc1ccccc1)Cc1ccccc1	inactive	–
CCCCC(=O)O[C@]1(C(=O)CO)CC[C@H]2[C@@H]3CCC4=CC(=O)CC[C@]4(C)[C@H]3[C@@H](O)C[C@@]21C	inactive	–
CCCCCCCCCCCC[N+](C)(C)CC(=O)[O-]	inactive	–
NC(=O)N(O)[C@@H]1COc2cc(OCc3ccccc3)ccc21	43.3 µM (active)	–
CCOc1cc(N)c(Cl)cc1C(=O)NCC1CN(Cc2ccc(F)cc2)CCO1 (stereo not given)	inactive	–
CN1Cc2cc(C(=O)N3CCC(C4CCNCC4)CC3)ccc2N[C@@H](CC(=O)O)C1=O	inactive	–
CO/N=C1\CN(c2nc3c(cc2F)c(=O)c(C(=O)O)cn3C2CC2)CC1CN (stereo not given)	inactive	–
CN1CCCN=C1/C=C/c1cccs1	inactive	–
Brc1cc(-c2ccc(Br)c(Br)c2Br)cc(Br)c1Br	inactive	–
CCOC(=N)CC(=O)OCC	inactive	–
CC1=C(C=O)C(C)(C)CCC1	inactive	–
COc1cc2c(cc1OC)-c1cc(=Nc3c(C)cc(C)cc3C)n(C)c(=O)n1CC2	inactive	–
CCC(C)(C)C1CCC(O)CC1 (stereo not given)	inactive	–
C=CCNc1nc(NCC=C)nc(N2CCN(C(c3ccc(F)cc3)c3ccc(F)cc3)CC2)n1	11.9 µM (active)	–
O=C(/C=C/c1ccccc1)OCCCc1ccccc1	inactive	–
Cc1ccc(S(=O)(=O)NC2CCCCC2)cc1	inactive	–
